Screening data deposited in PubChem BioAssay by several laboratories.
Bim-Mcl-1: inhibitors of Bim peptide binding to Mcl-1, primary screen, biochemical, bead-based flow cytometry, multiplex | Bim peptide-Mcl-1 binding | inhibition, % at 10 µM | 190,000 compounds, 0.1% hits; in the data active = inhibition above about 40%;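 also: 0% = no compound tracer wells and 100% = peptide blocker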
Target sequence (Q07820 whole entry, looked up): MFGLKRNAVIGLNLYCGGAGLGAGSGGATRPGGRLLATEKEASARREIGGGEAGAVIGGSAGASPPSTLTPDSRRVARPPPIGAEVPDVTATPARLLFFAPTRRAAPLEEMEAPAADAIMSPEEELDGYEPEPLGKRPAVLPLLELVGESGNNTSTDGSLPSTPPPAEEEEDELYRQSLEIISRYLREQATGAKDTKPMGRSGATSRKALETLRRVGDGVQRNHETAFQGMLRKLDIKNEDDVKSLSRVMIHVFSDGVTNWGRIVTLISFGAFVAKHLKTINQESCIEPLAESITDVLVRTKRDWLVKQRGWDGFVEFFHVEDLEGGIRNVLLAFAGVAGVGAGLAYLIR
Mcl1 Noxa PPI: Mcl-1/Noxa binding inhibitors, primary screen, biochemical, TR-FRET, 1536-well; Induced myeloid leukemia cell differentiation protein Mcl-1 (Homo sapiens), Q07820; inhibition, % at 21.7 µM; TR-FRET Mcl-1/Noxa peptide binding, 2 h; 220,000 compounds, 1.5% hits;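 active = compounds that cut the protein-peptide binding signal by more than 50% relative to plate controls in a single-dose test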;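 also: His-tagged Mcl-1 with rhodamine Noxa BH3 peptide and terbium anti-His antibody; 0% = Mcl-1 plus Noxa peptide wells and 100% = peptide-only wells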
Mcl1-Bid inh: Mcl-1/Bid binding inhibitors, primary screen, biochemical, TR-FRET, 1536-well; Induced myeloid leukemia cell differentiation protein Mcl-1 (Homo sapiens), Q07820; 220,000 compounds, 0.97% hits; TR-FRET Mcl-1/Bid-Dy647 peptide binding; AID 1021, 2008; inhibition, % at 21.7 µM;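 active = compounds that cut the binding signal by more than half at the single screening dose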;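 also: His-tagged Mcl-1 with europium anti-His antibody binding Bid BH3 peptide; 0% = Mcl-1 plus peptide wells and 100% = peptide-only wells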
MCL1 BIM primary: inhibitors of MCL1 binding to BIM-BH3, primary screen, biochemical, fluorescence polarization; Induced myeloid leukemia cell differentiation protein Mcl-1 (Homo sapiens), Q07820; GST-MCL1 / FITC-Bim-BH3 fluorescence polarization; inhibition, % at 10.9 µM; 320,000 compounds, 0.68% hits;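 active = inhibition above the mean inhibition of all tested compounds plus 3 SD, set per campaign, cut at about 40% in these data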;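 also: 0% = DMSO wells and 100% = unlabeled Bim-BH3 peptide control; higher means more loss of mP so more displacement of Bim peptide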
BCLXL inh confirm: Bcl-xL inhibitors blocking Bim BH3 binding, confirmation, counter-screen for MCL1 inhibitor project, biochemical, fluorescence polarization; shares compounds with MCL1 BIM primary; GST-Bcl-xL / FITC-Bim BH3 peptide FP binding; inhibition, % at 10.9 µM; 1,700 compounds, 54% hits;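 active = inhibition above a cutoff equal to the mean inhibition of all tested compounds plus 3 SD, cut at about 30% in these data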;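 also: 0% = DMSO wells and 100% = unlabeled Bim BH3 control peptide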
Target sequence (Q07817 whole entry, looked up): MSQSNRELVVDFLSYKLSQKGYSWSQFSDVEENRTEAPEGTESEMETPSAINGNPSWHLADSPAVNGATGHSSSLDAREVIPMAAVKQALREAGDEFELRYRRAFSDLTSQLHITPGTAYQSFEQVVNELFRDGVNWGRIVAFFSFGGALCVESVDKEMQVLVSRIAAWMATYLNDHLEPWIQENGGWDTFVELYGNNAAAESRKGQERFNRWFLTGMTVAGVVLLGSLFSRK
MCL1 inh confirm: inhibitors of MCL1 binding to BIM-BH3, confirmation, biochemical, fluorescence polarization, triplicate; shares compounds with MCL1 BIM primary; AID 2168, 2009; inhibition, % at 10.9 µM; 1,700 compounds, 61% hits; GST-MCL1 / FITC-Bim-BH3 fluorescence polarization;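 active = inhibition above the average of all tested compounds plus 3 SD, cut at about 40% in these data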;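 also: 0% = DMSO wells and 100% = unlabeled Bim-BH3 control peptide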
The depositor's hits bear a star; . = no result shown; + = active, no number. Only some compounds are listed: those with a hit (about 2% of all), similar ones and a draw of the others.

SMILES | Bim-Mcl-1 | Mcl1 Noxa PPI | Mcl1-Bid inh | MCL1 BIM primary | BCLXL inh confirm | MCL1 inh confirm
Cc1ccc(CNc2ccc3c(c2)OCO3)c(C)c1 | 3 | 38 | -61 | 144* | 72* | 90*
CCOc1ccc(N)c(SSc2cc(OCC)ccc2N)c1 | . | . | . | 15 | . | .
CC1(CCC(=O)N2CCCC(Nc3ccc(F)cc3)C2)CC1 (stereo unspecified) | . | . | . | 3 | . | .
O=c1c(O)cccc2cc(O)c(O)c(O)c12 | . | 104* | 92* | 109* | 85* | 103*
CC(C)c1[nH]nc2c1C1(CCN(Cc3ccccc3)CC1)C(C#N)=C(N)O2 | -4 | 24 | -6 | 114* | 0 | -12
CCn1cc(C(=O)Nc2cccc(C(=O)OC)c2)c(=O)c2ccc(C)nc21 | . | . | . | 2 | . | .
COc1cccc(NC(=O)c2cc(-c3ccc(C)o3)nc3ccccc23)c1 | . | . | . | 0 | . | .
Cc1cccc(C)c1OCC1CNC(=O)O1 (stereo unspecified) | . | . | . | -4 | . | .
CC(C)(C)C(=O)Nc1cccc(-c2ncon2)c1 | . | -7 | -9 | 4 | . | .
Oc1ccc(C2=Nn3c(nnc3-c3ccco3)SC2)cc1O | 33 | 38 | -2 | 60* | 29 | 73*
O=C(Nc1ccc(OC(F)F)cc1)Nc1cccc(C(F)(F)F)c1 | 7 | 15 | 0 | 12 | . | .
O=C1C(=Cc2cccn2-c2ccc(O)cc2)C(=O)c2ccccc21 | 1 | 1 | 70* | 199* | 152* | 190*
Cc1ccccc1-c1nc(Cc2ccccc2)no1 | 4 | 5 | -11 | 44* | 3 | -4
Cc1ccsc1C1C=C(c2cccc(Br)c2)Nc2ncnn21 (stereo unspecified) | 0 | -15 | -52 | 118* | 71* | 83*
CN1CCc2cccc3c2[C@H]1Cc1ccc(O)c(O)c1-3 | 7 | 88* | -65 | 56* | 42* | 70*
NS(=O)(=O)c1ccc(N=Nc2c[nH]c(=O)c(O)c2)cc1 | . | 19 | -281 | 163* | 169* | 195*
CC(=O)OCC1=C(C(=O)O)N2C(=O)C(NC(=O)c3ccc(COc4cccc(Cl)c4Cl)o3)C2SC1 (stereo unspecified) | -1 | 48 | -5 | 51* | 18 | 66*
CCOc1cc(CNc2ccc3[nH]c(=O)[nH]c3c2)ccc1OCC(=O)NC(C)(C)C | 3 | 44 | -11 | 22 | . | .
Cc1ccccc1N=C(N)Nc1ccccc1C | . | . | . | 71* | 63* | 85*
O=C(COC(=O)c1ccc([N+](=O)[O-])s1)Nc1ccc(Cl)cn1 | -5 | 16 | 12 | 16 | . | .
O=C(CCSc1ccccn1)c1ccccc1 | -4 | -5 | -46 | 5 | . | .
O=C1NCC(COCc2ccccc2)O1 (stereo unspecified) | 1 | 7 | -6 | 54* | 10 | 12
Cc1ccccc1C(=O)N/N=C/c1ccsc1C | -4 | -7 | -15 | -12 | . | .
CCOC(=O)CC(=O)CSc1nc2cc(C)ccc2cc1C | 2 | 20 | -7 | 29 | . | .
COc1cc2c(cc1OC)CN(c1ccc(-c3ccccc3OC)nn1)CC2 | 0 | -4 | -17 | 65* | 22 | 17
SMILES | Bim-Mcl-1 | Mcl1 Noxa PPI | Mcl1-Bid inh | MCL1 BIM primary | BCLXL inh confirm | MCL1 inh confirm
Cc1cc(C)n2nc(SC(C)C(=O)NC3CCCCC3C)nc2n1 (stereo unspecified) | . | . | . | -10 | . | .
Cc1ccc2c(c1)/C(=N/O)CCS2 | 0 | 21 | -43 | 7 | . | .
Cc1ccc(Nc2nc(-c3sc(NC(=O)c4cccc(Cl)c4)nc3C)cs2)cc1 | -4 | 30 | -55 | -17 | . | .
Cc1ccc(S(=O)(=O)N(C(=O)c2ccco2)c2cc3sc(=O)oc3c3ccccc23)cc1 | 7 | 11 | 1 | 44* | 15 | 10
Cc1ccccc1CN(C)Cc1cc(=O)oc2c(C)c(C)ccc12 | . | . | . | 64* | 12 | 7
CCCS(=O)(=O)c1cn2cccc(N)c2c1S(=O)(=O)CCC | 1 | -3 | -66 | 102* | 30 | 21
CC(C)c1cccc(C(C)C)c1NC(=O)CN(C)C1CCS(=O)(=O)C1 (stereo unspecified) | . | . | . | 3 | . | .
CN1c2ccccc2Oc2nnc(Cl)cc21 | 0 | 9 | -19 | -11 | . | .
N#Cc1c(-c2ccco2)cc(-c2cccnc2)nc1N | 7 | 62* | -12 | 75* | 16 | 12
COc1cc2c3nnc(-c4ccc(F)cc4)c-3cn(Cc3ccc(F)cc3)c2cc1OC | 0 | -43 | -36 | 58* | 84* | 83*
Oc1cc2c(cc1O)[C@H]1c3ccc(O)c(O)c3OC[C@@]1(O)C2 | . | . | . | 57* | 76* | 108*
O=C(O)C1Cc2c([nH]c3ccccc23)C(c2ccc3c(c2)OCO3)N1 (stereo unspecified) | 0 | 8 | -32 | 59* | 12 | 9
CCn1c(CCNC(=O)c2ccc(OC)cc2)nnc1SCc1ccc(Cl)c(Cl)c1 | 0 | 20 | -10 | 8 | . | .
CC1(C(=O)NNC(=O)c2ccc(=O)oc2)CC1Br (stereo unspecified) | . | -53 | -112 | 58* | 41* | 52*
O=c1oc2ccccc2c(O)c1CN1CCCCC1 | -3 | -2 | -8 | 1 | . | .
CC1CN(CCCCOc2ccc3ccccc3c2)CC(C)O1 (stereo unspecified) | -3 | 35 | 8 | 7 | . | .
O=C(O)CC1S/C(=N/N=C/c2ccc(-c3ccc(Cl)c([N+](=O)[O-])c3)o2)NC1=O (stereo unspecified) | 0 | 24 | -57 | 41* | 12 | 37
CN(C)Cc1c(O)ccc2cc(-c3nc4ccccc4n3C)c(=O)oc12 | . | . | . | 64* | 27 | 33
COc1ccc2oc(C(=O)OC(C)C(=O)NCc3ccccc3)c(C)c2c1 (stereo unspecified) | . | . | . | 44* | 6 | 2
CN1CCc2c(sc(N)c2C(N)=O)C1 | 0 | 4 | -69 | 65* | 22 | 7
Cc1onc(-c2ccccc2Cl)c1C(=O)NCc1ccc2c(c1)cc(C)n2C | . | -7 | -139 | 77* | 34* | 47*
